According to PubChem BioAssay (NCATS):
This is one part of the list. Inconclusive results are not listed. Calls of active or inactive are those of the source. The call rests on the fitted dose curve; in most records, active means well fitted inhibition curve with a large enough effect; inconclusive means small, poorly fitted or top-dose-only effect; inactive means no such curve, though single readings can be large or run the other way.

molecular target: RecQ-like DNA helicase BLM (Homo sapiens) (UniProt P54132); test: qHTS for Inhibitors of WRN Helicase: BLM Helicase Counterscreen for WRN Inhibitors (AID 720503); conditions: Recombinant BLM helicase DNA unwinding, red fluorescence; series mostly up to 57.1 µM; activity change, negative = inhibition: at the top concentration;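 further: plate controls were DMSO vehicle for no effect and enzyme-free control wells for full effect; nearly all actives have a fitted effect of over 60% in size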
How it was run: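 1 nM BLM, Tris pH 8.0/NaCl/MgCl2/DTT/Tween-20; cpd preinc 15 min RT; start w/ 100 nM DNA + 2 mM ATP final; fluorescence (ex 525/em 598) two reads 15 min apart; normalized to enzyme-free and DMSO controls.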

Chain of RecQ-like DNA helicase BLM (Homo sapiens) (P54132 whole entry, looked up): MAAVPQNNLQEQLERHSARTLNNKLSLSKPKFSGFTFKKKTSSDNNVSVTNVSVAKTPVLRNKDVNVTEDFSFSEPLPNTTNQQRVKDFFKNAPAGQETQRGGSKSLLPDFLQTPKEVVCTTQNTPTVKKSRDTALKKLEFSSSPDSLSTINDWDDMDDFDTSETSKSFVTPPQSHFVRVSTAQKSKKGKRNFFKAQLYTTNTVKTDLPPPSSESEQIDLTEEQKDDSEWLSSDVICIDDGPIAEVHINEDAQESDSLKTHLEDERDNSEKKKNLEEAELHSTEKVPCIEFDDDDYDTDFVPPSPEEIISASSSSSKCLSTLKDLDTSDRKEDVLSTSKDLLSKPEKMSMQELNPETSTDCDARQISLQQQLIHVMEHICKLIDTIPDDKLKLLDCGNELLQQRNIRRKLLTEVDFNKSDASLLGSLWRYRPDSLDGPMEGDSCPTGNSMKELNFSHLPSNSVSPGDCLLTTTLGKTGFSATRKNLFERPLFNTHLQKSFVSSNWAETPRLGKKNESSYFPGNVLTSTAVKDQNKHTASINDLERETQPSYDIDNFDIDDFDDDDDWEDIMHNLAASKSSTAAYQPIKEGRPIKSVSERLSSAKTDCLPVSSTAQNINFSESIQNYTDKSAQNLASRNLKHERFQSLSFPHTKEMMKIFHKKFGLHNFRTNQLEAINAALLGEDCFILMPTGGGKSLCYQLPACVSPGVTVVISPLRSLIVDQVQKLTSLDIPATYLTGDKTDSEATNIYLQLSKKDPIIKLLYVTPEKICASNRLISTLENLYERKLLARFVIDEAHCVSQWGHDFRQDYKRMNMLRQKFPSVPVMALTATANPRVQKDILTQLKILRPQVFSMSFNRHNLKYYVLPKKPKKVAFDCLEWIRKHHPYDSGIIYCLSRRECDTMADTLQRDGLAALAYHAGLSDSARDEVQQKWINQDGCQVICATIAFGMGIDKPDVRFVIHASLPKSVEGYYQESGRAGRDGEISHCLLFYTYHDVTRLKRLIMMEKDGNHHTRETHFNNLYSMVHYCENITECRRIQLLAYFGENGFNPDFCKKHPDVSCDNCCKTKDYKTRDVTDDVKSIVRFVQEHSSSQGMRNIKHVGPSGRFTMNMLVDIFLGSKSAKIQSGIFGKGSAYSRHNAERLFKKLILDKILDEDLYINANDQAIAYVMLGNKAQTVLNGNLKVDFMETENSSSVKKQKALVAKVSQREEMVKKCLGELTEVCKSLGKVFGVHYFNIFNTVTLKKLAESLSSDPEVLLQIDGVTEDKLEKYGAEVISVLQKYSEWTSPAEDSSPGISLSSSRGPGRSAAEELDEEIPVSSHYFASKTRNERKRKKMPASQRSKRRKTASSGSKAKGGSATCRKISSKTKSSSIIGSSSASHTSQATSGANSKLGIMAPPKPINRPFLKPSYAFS

SMILES | activity change, negative = inhibition
O=C(Nc1ccccc1)c1nnsc1S(=O)(=O)c1ccc(Cl)cc1 | -18.7% (inactive)
CC(=O)N(C1=C(Cl)C(=O)c2ccccc2C1=O)c1ccc(C(=O)O)cc1 | -6.7% (inactive)
O=c1[nH]c2ccccc2n2c(-c3ccccc3)nnc12 | -24.8% (inactive)
COC(=O)/C=C\C(=O)Nc1cccc([N+](=O)[O-])c1 | -1.68% (inactive)
